The panel holds about 79,000 compounds, 15% with a hit somewhere; the sample as a whole holds those more often. Values without a mark were called inactive. Calls of active or inactive are those of the source. No stated cut-off is given here; in the data, active means growth inhibition above about 70%; inactive means the rest.
Columns and labels:
[1] = NCI Yeast Anticancer Drug Screen. Data for the rad50 strain (AID 155);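 further: 0% = growth of vehicle-only cultures of the same strain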; settings: S. cerevisiae rad50 strain growth inhibition; at 50.0 µM; stronger effect = higher value
Summary of the method: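 Cells are treated with compound, grown, and their growth is then scored against vehicle-only cultures of the same repair-deficient yeast strain.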

[2] = NCI Yeast Anticancer Drug Screen. Data for the mec2-1 strain (AID 157); settings: S. cerevisiae mec2-1 strain, at 50.0 µM, stronger effect = higher value
Summary of the method: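 Each compound was tested on mec2-1 yeast, a strain altered in DNA damage repair or cell cycle control. Growth inhibition is reported relative to vehicle.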

[3] = NCI Yeast Anticancer Drug Screen. Data for the sgs1 mgt1 strain (AID 161);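 further: 0% = growth of cultures given vehicle only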; settings: S. cerevisiae sgs1 mgt1 strain, at 50.0 µM, stronger effect = higher value
Summary of the method: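 Read-out: growth inhibition vs vehicle controls. Cells: mutant yeast strain deficient in DNA damage repair.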

[4] = NCI Yeast Anticancer Drug Screen. Data for the cln2 rad14 strain (AID 165);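 further: 0% = growth equal to vehicle treated cultures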; settings: S. cerevisiae cln2 rad14 strain, at 50.0 µM, stronger effect = higher value
Summary of the method: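 Test compounds were added to cln2 rad14 yeast cultures; inhibition of growth was then determined by comparison with vehicle treatment.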

[5] = NCI Yeast Anticancer Drug Screen. Data for the bub3 strain (AID 167); settings: S. cerevisiae bub3 mutant strain, at 50.0 µM, stronger effect = higher value
Summary of the method: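 Part of a panel of yeast mutants defective in DNA damage repair or cell cycle regulation. Each strain is grown with compound, and inhibition is calculated relative to solvent-treated cultures.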

[6] = NCI Yeast Anticancer Drug Screen. Data for the mlh1 rad18 strain (AID 175); settings: S. cerevisiae mlh1 rad18 strain growth inhibition; at 50.0 µM; stronger effect = higher value
Summary of the method: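 Inhibition values reflect reduced growth of mutant yeast versus vehicle-treated controls following compound exposure; the mutations affect DNA damage repair.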

| Structure (SMILES) | growth inhibition [1] | growth inhibition [2] | growth inhibition [3] | growth inhibition [4] | growth inhibition [5] | growth inhibition [6] |
| --- | --- | --- | --- | --- | --- | --- |
| CCCC(=O)Nc1cccc(Cl)c1 | 16.2% | 9.05% | 8.85% | 7.65% | -0.75% | 2.35% |
| C[N+](C)(C)CCOC(=O)C(c1ccccc1)C1(O)CCCC1 (configuration not stated) | 33.6% | -16.1% | 12.7% | -24.4% | -1.7% | 22.3% |
| COc1cc2c(cc1OC)C1c3cc(OC)c(OC)cc3CC(=O)N1CC2 (configuration not stated) | 17.6% | 7.1% | 38.5% | 19.3% | 24.5% | 37.6% |
| CCOCCOC(=O)CCCCCCCCC(=O)OCCOCC | 9.7% | 11.9% | 12.6% | 37.9% | 25.6% | 25.9% |
| COc1ccc(N2C(=O)/C(=C/c3ccc(N(CCC#N)CCC#N)cc3C)N=C2c2cc([N+](=O)[O-])ccc2Cl)cc1 | -13.2% | 0.95% | 1.5% | -5.55% | -13.9% | 1.85% |
| COc1ccc(N=c2nc3n4c(c(Br)cc(Br)c4n2)NC(C(Br)(Br)Br)=N3)cc1 | 1.7% | 1.2% | 6.25% | -15.3% | 4.35% | 41.1% |
| CCOc1ccccc1/C=C(\C#N)c1cccc(Cl)c1 | 42.6% | 9.75% | 29.9% | 13.8% | 19.5% | -4.15% |
| CCN(CC)C(=S)SCCO | -4.3% | -11.2% | 6.15% | -9.7% | -3.5% | -1.65% |
| CSc1nc(NC2OC(COC(C)=O)C(OC(C)=O)C(OC(C)=O)C2OC(C)=O)c2c(n1)OCC2=O (configuration not stated) | 2.65% | -13.7% | -38% | 28.2% | 30.9% | 18.1% |
| CC1OC2CC(O)C1(O)C1=C2C(O)=C(C(N)=O)C(=N)C1=O (configuration not stated) | 12.3% | -15.6% | 19.4% | 6.8% | 5.35% | -21.4% |
| CCC(c1ccc(OCc2ccccc2)cc1)c1cc2c(cc1OCCO)OCO2 (configuration not stated) | 23.7% | 57% | -3% | 0.9% | 39.7% | 57% |
| NC(=O)Cc1ccccn1 | 5.05% | -2.6% | 2.95% | -8.15% | 5.25% | 1.4% |
| Nc1cccc(NC(=O)c2cccc(N)c2)c1 | 9.8% | -4.75% | 2.2% | 10.4% | 11.4% | 18.1% |
| CC1(C)CC(C2=NCCO2)CC(C)(C)N1 | -43.7% | -29.2% | -39.3% | -6.45% | 15.2% | -31.1% |
| Nc1ncnc2nc(N3CCN(CCO)CC3)[nH]c12 | 9.45% | -8.75% | -34.1% | -29.5% | -26.2% | -12.5% |
| Cc1ccc(-c2c(N)nc(NC#N)nc2CCC(=O)Nc2ccccc2[N+](=O)[O-])cc1 | 1.9% | 1.35% | -14.6% | 5.5% | 3.7% | 5.4% |
| CC(C)(C)OC(=O)c1ccc(NCc2cc(O)ccc2O)cc1 | 87.4% (active) | 89% (active) | 90.8% (active) | 90.3% (active) | 88.5% (active) | 87.1% (active) |
| OC1CCCCC2CC2C1O (configuration not stated) | 9.25% | -2.8% | 6.8% | -44.7% | 3.55% | -5.65% |
| C=CCNC(=S)Nc1ccccc1OCC | 5.2% | -3.8% | -5.05% | -68.5% | -9.6% | 0.2% |
| O=C(O)c1c2c(nc3ccccc13)Cc1ccccc1-2 | 1% | -0.75% | 10.1% | -0.2% | 17.3% | -39.8% |
| O=C(O)C1CCOCC1 | 9.9% | 0.7% | 2.35% | 4% | 15.2% | -0.4% |

| Structure (SMILES) | growth inhibition [1] | growth inhibition [2] | growth inhibition [3] | growth inhibition [4] | growth inhibition [5] | growth inhibition [6] |
| --- | --- | --- | --- | --- | --- | --- |
| Cc1ccc(Cl)cc1NC(=O)C(Br)C(Br)c1ccccc1 (configuration not stated) | 20.6% | -7.7% | 11.9% | 0.85% | -0.1% | 6.2% |
| Cc1cn(C2CCCCC2O)c(=O)[nH]c1=O (configuration not stated) | -15.8% | -14% | -2.85% | 12.6% | -15.1% | -16.9% |
| CC(=O)c1ccc(Cl)c(Cl)c1 | -3.6% | -0.5% | -3.75% | 14.9% | 4.7% | -15.3% |
| O=C(O)c1cc(=O)[nH]c(=O)[nH]1 | -17.6% | 0.05% | -14.9% | 7.05% | -6.5% | -21.2% |
| Cc1ccc(NC(=O)c2cc3ccccc3c(N=Nc3ccccc3O)c2O)c(C)c1 | -11.9% | 5.4% | 9% | 9.85% | 12.6% | 10.7% |
| CC(C)C(NC(=O)c1ccccc1C(=O)O)c1ccccc1 (configuration not stated) | 6.3% | -7.35% | 7.1% | 4.45% | 29.6% | -3.7% |
| Cc1c(C)c2cc3ccc(Cl)cc3nc2c2ccccc12 | -7.65% | -16.9% | 2.75% | -21.6% | 2.9% | 1.7% |
| CCCCCCCCCCN(CCCCCCCCCC)C(C)C(O)c1ccc2cc(Br)c3ccccc3c2c1 (configuration not stated) | -12.4% | -13.2% | -15.8% | -16.9% | -12.5% | -14.3% |
| CCOC(=O)CN1C(=O)CSC1=S | 42% | -3.85% | 24.3% | 22.4% | 61.4% | 31.1% |
| Cc1cccc(-c2nnc(N)o2)c1[N+](=O)[O-] | -36% | -9.6% | -10.6% | 1.75% | -11.4% | -16.4% |
| Nc1ccc(Cl)cc1C(=O)N1CCN(c2ccc([N+](=O)[O-])cn2)CC1 | 33.5% | 16.2% | 51.4% | 36.1% | 42.9% | 18.8% |
| CCn1c2ccc(N(C)C)cc2c2cc(N(C)C)ccc21 | -25.4% | -38.5% | -24.1% | -38.8% | -18.5% | -52.4% |
| COC(=O)CCC(=O)O | 8.6% | -0.1% | 11.2% | -8.05% | -2.05% | 43.4% |
| Nc1ccc(S(=O)(=O)Nc2nccs2)cc1 | -0.6% | -17.2% | -3.7% | 6.05% | -1.85% | -3.4% |
| O=c1nc(NCC23CC4CC(CC(C4)C2)C3)ccn1C1OC(CO)C(O)C1O (configuration not stated) | 21.8% | -0.95% | -8.1% | 16.6% | -4.95% | -6.5% |
| CC(C(/C=N/NC(N)=S)=N/NC(N)=S)N1C(=O)c2ccccc2C1=O (configuration not stated) | 3.75% | -11.2% | -16.9% | -5.1% | 2.45% | 23.9% |
| CC(C)(C)c1cc(C[N+](C)(C)[O-])c(O)c(-c2ccccc2)c1 | -0.65% | -26.2% | 2.05% | -19.2% | 6.35% | -13.6% |
| CCC(C)(O)CCC(C)(O)CC (configuration not stated) | 27.6% | 5.4% | 14.9% | -14.7% | 20% | 9.25% |
| Nc1cccc2c1CCC=C2 | -0.05% | -6.5% | -3.55% | -6% | 7.6% | -1.9% |
| N#CC(c1ccccc1)C1CCCCC1 (configuration not stated) | -8.65% | -20% | -4.95% | -4.3% | 6.1% | 20.4% |
| CCOc1ccc(N2C(C#N)c3ccccc3OC2c2ccccc2O)cc1 (configuration not stated) | 3.65% | 46.1% | 18.6% | -5.2% | 32.5% | 11.6% |
